In the library only some 1.2% were active in any assay of this set; here they are far more common.
Avidin bead fluor: avidin bead compound fluorescence profile; fluorescence (KMESF) at 10 µM; Avidin beads, compound fluorescence 488/530 nm, flow cytometry; stronger effect = higher value; hit rate 0.38% among 220,000; in the data active = fluorescence above about 47
RGS8-Gao: regulators of human RGS8-Galphao interaction. P09471. multiplexed bead flow cytometry, RGS8-Galphao binding; actives lie on both sides. response (percent of control binding), % at 10 µM. hit rate 0.34% among 220,000. AID 1423; in the data active = response below about 60% or above about 140%; inactive = in between;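 note: Galphao activated as the GDP aluminium fluoride complex binding bead-coupled RGS8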
Target sequence (P09471 whole entry, looked up): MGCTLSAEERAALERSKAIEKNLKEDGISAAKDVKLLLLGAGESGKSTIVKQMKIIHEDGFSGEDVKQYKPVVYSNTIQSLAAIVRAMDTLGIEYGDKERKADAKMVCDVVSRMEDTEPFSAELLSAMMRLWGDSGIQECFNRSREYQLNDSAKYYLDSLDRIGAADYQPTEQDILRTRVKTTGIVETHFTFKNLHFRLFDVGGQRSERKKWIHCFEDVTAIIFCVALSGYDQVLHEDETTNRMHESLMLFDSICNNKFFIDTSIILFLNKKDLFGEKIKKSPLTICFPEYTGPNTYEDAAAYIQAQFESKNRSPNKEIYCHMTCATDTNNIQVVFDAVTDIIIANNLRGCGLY
RGS16-Gao HTS: regulators of human RGS16-Galphao interaction; hit rate 0.38% among 220,000; O15492+P09471; bead-based flow cytometry RGS16-Galphao binding, fluorescence; actives lie on both sides; AID 1441; binding response (% of control), % at 10 µM;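 note: Galphao activated by GDP with aluminum fluoride before binding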
GSH fluor: GSH bead compound fluorescence profile; fluorescence (KMESF) at 10 µM; hit rate 0.25% among 190,000; AID 1776; GSH beads flow cytometry, compound fluorescence 488/530 nm; stronger effect = higher value; in the data active = fluorescence above about 89;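 note: glutathione beads carrying GST-tagged Bcl family fusion proteins plus one bare bead set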
RGS4-Gao reg: human RGS4-Galphao interaction regulation; P09471; Multiplexed bead flow cytometry, RGS4-Galphao binding; actives lie on both sides; binding response (% of control), % at 10 µM; hit rate 0.33% among 220,000; AID 1415; in the data active = binding response below about 49% or above about 150%; inactive = in between;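 note: fluorescent Galphao activated with aluminum fluoride binding bead-coupled RGS4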
RGS7-Gao: modulates binding of RGS7 to human Galphao; P09471; Multiplexed bead flow cytometry; actives lie on both sides; binding response (% of control), % at 10 µM; hit rate 0.35% among 220,000; in the data active = binding response below about 49% or above about 150%; inconclusive = no clear call, values can overlap the other calls; inactive = in between;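 note: fluorescent Galphao held in activated GDP-AlF4 state binding bead-coupled RGS7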
RGS-Gao: RGS4-Galphao interaction regulator (human). shares compounds with RGS16-Gao HTS. multiplexed bead flow cytometry, RGS–Galpha-o binding. RGS4–Galpha-o binding response, % at 10 µM. hit rate 99% among 1,600. AID 1504;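 note: fluorescently labeled Galpha-o bound to GDP with aluminium fluoride binding biotinylated RGS beads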
Avidin counter: biotin-avidin bead binding disruption counter-screen; 1,700 tested, under 10 active; AID 1783; shares compounds with RGS16-Gao HTS; inhibition, % at 10 µM; streptavidin beads, fluorescein-biotin binding, flow cytometry;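 active = inhibition above 50%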;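 note: median green fluorescence of gated singlet beads compared with DMSO control wells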
RGS8-Gao confirm: RGS8-Galphao interaction regulation, single point confirmation; shares compounds with RGS16-Gao HTS; hit rate 3% among 1,700; binding response (% of control), % at 10 µM; bead-based flow cytometry RGS8-Galphao binding, fluorescence; actives lie on both sides; in the data active = binding response below about 72% or above about 130%; inactive = in between;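 note: Galphao activated as GDP AlF4 complex before binding bead RGS8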
RGS7-Gao single: RGS7-Galphao interaction regulation, single point confirmation; AID 1837; response (percent of control binding), % at 10 µM; hit rate 7.8% among 1,700; bead-based flow cytometry RGS7-Galphao binding; actives lie on both sides; shares compounds with RGS16-Gao HTS; in the data active = response below about 75% or above about 130%; inactive = in between;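 note: fluorescent Galphao activated with GDP and aluminum fluoride binding bead-coupled RGS7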
RGS16-Gao single: RGS16-Galphao interaction regulation, single point confirmation; hit rate 4% among 1,700; response (% of control binding), % at 10 µM; bead-based flow cytometry, RGS16-Galphao binding; actives lie on both sides; shares compounds with RGS16-Gao HTS; AID 1838; in the data active = response below about 74% or above about 130%; inactive = in between;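 note: Galphao activated as the GDP aluminium fluoride complex binding bead-coupled RGS16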
RGS4-Gao single: RGS4-Galphao interaction regulation, single point confirmation; hit rate 4% among 1,700; RGS4-Galphao binding, multiplexed bead flow cytometry; actives lie on both sides; AID 1840; shares compounds with RGS16-Gao HTS; binding response (% of control), % at 10 µM; in the data active = binding response below about 74% or above about 130%; inactive = in between
RGS19-Gao conf: RGS19-Galphao interaction regulation, single point confirmation; bead-based flow cytometry RGS19-Galphao binding; actives lie on both sides; hit rate 5% among 1,700; shares compounds with RGS16-Gao HTS; response (percent of control binding), % at 10 µM; in the data active = response below about 50% or above about 160%; inactive = in between
Target sequence (P09471 whole entry, looked up): as above
Target sequence (P49795 whole entry, looked up): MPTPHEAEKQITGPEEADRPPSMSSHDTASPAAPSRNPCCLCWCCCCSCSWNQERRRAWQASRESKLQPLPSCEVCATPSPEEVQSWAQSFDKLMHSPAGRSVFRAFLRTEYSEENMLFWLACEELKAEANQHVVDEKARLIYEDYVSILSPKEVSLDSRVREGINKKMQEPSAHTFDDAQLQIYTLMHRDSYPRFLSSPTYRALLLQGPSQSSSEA
Large screens that a line does not name were inactive (follow-up assays come after a bar, where shown); [ ] = remark or other dose. Unless noted, the rule behind the calls is not given here.

C/C=C(\C)C(=O)NCCN1C2=NC[C@H](Cc3ccccc3)N2C[C@H]1Cc1ccc(O)cc1	RGS8-Gao 24, RGS16-Gao HTS 19, RGS4-Gao reg 34, RGS7-Gao 20 | Avidin counter inactive | RGS8-Gao confirm inactive | RGS7-Gao single inactive | RGS16-Gao single inactive | RGS4-Gao single inactive | RGS19-Gao conf inactive
N#Cc1ccc(NC(=O)Nc2cccc(C#N)c2)cc1	RGS7-Gao inconclusive (no result: GSH fluor)
CC1=NN(c2ccc(Cl)cc2)C(=O)C1	none
COc1ccccc1OCc1nc(-c2cccc([N+](=O)[O-])c2)no1	RGS7-Gao inconclusive
CCCCc1cc(=O)oc2cc(C)c(CN3CCCC3)c(O)c12	RGS16-Gao HTS 175[activator], RGS7-Gao 160[activator] | RGS-Gao 139 | Avidin counter inactive | RGS8-Gao confirm inactive | RGS7-Gao single inactive | RGS16-Gao single inactive | RGS4-Gao single inactive | RGS19-Gao conf inactive
COc1ccc(N=C(N(C)C)P(=O)(N(C)C)N(C)C)cc1	RGS8-Gao 150.5[activator] | RGS-Gao 138.3 | Avidin counter inactive | RGS8-Gao confirm inactive | RGS7-Gao single inactive | RGS16-Gao single inactive | RGS4-Gao single inactive | RGS19-Gao conf inactive
CN(C)N1C(N)=C(C#N)C(c2cccs2)C2=C1CC(C)(C)CC2=O (configuration not stated)	none
CC1CN(C(=O)/C=C/c2ccc([N+](=O)[O-])s2)CC(C)O1 (configuration not stated)	none
N#C/C(=C\c1c(Cl)cccc1Cl)c1nc2ccccc2[nH]1	RGS7-Gao inconclusive (no result: GSH fluor)
CCCc1cc(N2CCCC(C(=O)NCc3ccc4c(c3)OCO4)C2)n2ncnc2n1 (configuration not stated)	none (no result: Avidin bead fluor, RGS16-Gao HTS, RGS4-Gao reg, RGS7-Gao) | Avidin counter inactive | RGS8-Gao confirm inactive | RGS7-Gao single inactive | RGS16-Gao single inactive | RGS4-Gao single inactive | RGS19-Gao conf inactive
O=C(CSC1c2ccccc2C(=O)N1c1ccccc1)N1CCOCC1 (configuration not stated)	none
Cc1cc(OCC(=O)Nc2ccccc2F)nc(C(C)C)n1	none
Cc1ccc(C)c(Sc2ccc(NC(=O)CCl)cc2)c1	RGS16-Gao HTS 299[activator] | RGS-Gao 115
COc1ccc(-n2c(SCC(=O)Nc3cc(C)on3)nc3c(c2=O)SCC3)cc1	RGS8-Gao 166[activator] | RGS-Gao 122 | Avidin counter inactive | RGS8-Gao confirm inactive | RGS7-Gao single inactive | RGS16-Gao single inactive | RGS4-Gao single inactive | RGS19-Gao conf inactive
COCc1c(C(=O)N/N=C/c2cccc3ccccc23)nnn1-c1nonc1N	RGS7-Gao inconclusive
CC1Cc2cc(/C(O)=C3/C(=O)C(=O)N(CC4CCCO4)C3c3ccco3)ccc2O1 (configuration not stated)	Avidin bead fluor 110, RGS7-Gao 186.4[activator] | RGS-Gao 115.4 | Avidin counter inactive | RGS8-Gao confirm inactive | RGS7-Gao single inactive | RGS16-Gao single inactive | RGS4-Gao single inactive | RGS19-Gao conf inactive
Cc1onc(-c2ccccc2Cl)c1C(=O)OCC(=O)c1c(N)n(C)c(=O)n(C)c1=O	RGS7-Gao inconclusive
O=C(NCCCN1CCOCC1)c1sc2cc([N+](=O)[O-])ccc2c1Cl	RGS16-Gao HTS 24.9, RGS7-Gao inconclusive | RGS-Gao 100.3 | Avidin counter inactive | RGS8-Gao confirm 64.6 | RGS7-Gao single inactive | RGS16-Gao single 13.1 | RGS4-Gao single inactive | RGS19-Gao conf 29.7
CCCCNC(=O)C(c1ccc(OCC(=O)OC)c(C(=O)OC)c1)N(CCc1c[nH]c2ccccc12)C(=O)CCCCCN1C(=O)NC(c2ccc(-c3ccccc3)cc2)C(C(=O)OCc2ccccc2)=C1C (configuration not stated)	RGS7-Gao inconclusive (no result: GSH fluor)
Cc1ccc(N2C(N)=C(C#N)C(c3cccs3)C3=C2CC(C)(C)CC3=O)cc1 (configuration not stated)	RGS16-Gao HTS 197[activator], RGS4-Gao reg 197[activator] | Avidin counter inactive | RGS8-Gao confirm inactive | RGS7-Gao single inactive | RGS16-Gao single inactive | RGS4-Gao single inactive | RGS19-Gao conf inactive
CCCn1c(SCC(=O)N2CCCC2)nc2c1c(=O)n(C)c(=O)n2C	Avidin bead fluor 77, RGS4-Gao reg 156.5[activator], RGS7-Gao 187.5[activator] | Avidin counter inactive | RGS8-Gao confirm inactive | RGS7-Gao single inactive | RGS16-Gao single inactive | RGS4-Gao single inactive | RGS19-Gao conf inactive
CC1=CN2CC(O)CN=C2C=C1 (configuration not stated)	none (no result: Avidin bead fluor, RGS8-Gao, RGS16-Gao HTS, RGS4-Gao reg, RGS7-Gao) | Avidin counter inactive | RGS8-Gao confirm inactive | RGS7-Gao single inactive | RGS16-Gao single inactive | RGS4-Gao single inactive | RGS19-Gao conf inactive
CC1CC(C)CN(C(=O)/C=C/c2ccc([N+](=O)[O-])s2)C1 (configuration not stated)	RGS8-Gao 14.5, RGS16-Gao HTS 11.3, RGS4-Gao reg 17.9, RGS7-Gao 14.7 (no result: Avidin bead fluor) | Avidin counter inactive | RGS8-Gao confirm inactive | RGS7-Gao single 46.6 | RGS16-Gao single inactive | RGS4-Gao single 58.2 | RGS19-Gao conf inactive
Cc1occc1-c1nnc(SCC(=O)N2CC(=O)Nc3ccccc32)n1CC(C)C	none (no result: Avidin bead fluor)
COc1ccc(CCNC(=O)c2cnn(-c3ccc(C)c(C)c3)c2NC(=O)c2ccco2)cc1OC	none (no result: Avidin bead fluor, RGS8-Gao, RGS16-Gao HTS, RGS4-Gao reg, RGS7-Gao) | Avidin counter inactive | RGS8-Gao confirm inactive | RGS7-Gao single inactive | RGS16-Gao single inactive | RGS4-Gao single inactive | RGS19-Gao conf inactive
Cc1csc(NC(=O)CSc2nnc(CCNC(=O)c3ccc(Cl)c(Cl)c3)n2C)n1	none (no result: Avidin bead fluor, RGS8-Gao, RGS16-Gao HTS, RGS4-Gao reg, RGS7-Gao) | Avidin counter inactive | RGS8-Gao confirm inactive | RGS7-Gao single inactive | RGS16-Gao single inactive | RGS4-Gao single inactive | RGS19-Gao conf inactive
Cc1cc(NC(=O)CSc2nc3c(c(=O)n2-c2ccc(Br)cc2)SCC3)no1	none
Cc1c(NC(=O)c2cccs2)cccc1C(=O)O	none
O=C(CSc1nc(Cc2ccccc2)nc2ccccc12)c1ccc2c(c1)OCCO2	none
COC(=O)/C=C1\N/C(=N\c2nc(C)cc(C)n2)N(c2ccc(Cl)cc2)C1=O	RGS7-Gao inconclusive (no result: GSH fluor)
Cc1cccc(N=Cc2[nH]c3ccc(Br)c(Cl)c3c2O)c1	RGS7-Gao 153[activator] | RGS-Gao 142

Compound activity from PubChem BioAssay.
